Results filed as inconclusive are left out. A call without a number means that no potency is given here. Calls of active or inactive are those of the source. Calls follow the shape of the dose curve; as a rule, active = well fitted cell-killing curve with a large enough effect; inconclusive = small, poorly fitted or top-dose-only effect, or effect the other way; inactive = flat fitted curve, though single readings scatter. Where a SMILES comes first, the peptide text is derived from it. The star is where a group is joined. AFC = O=c1cc(C(F)(F)F)c2ccc(N*)cc2o1
These molecules were tested on OV90 (assay: Primary qHTS to identify gynecologic anti-cancer compounds using libraries of approved drugs and bioactive compounds (AID 1345084; also: nearly all actives have a fitted effect of over 55% in size)). Details: Gynecologic cancer cell panel viability, ATPlite luminescence, 48 h; series mostly up to 57.5 µM.
How it was run: (§1)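 ATP-based viability (ATPlite), 1,000 cells/well, 16 h pre-incubation, 48 h compound at 37 C, 5% CO2, 15 min RT before read.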

Question: With `CC(C)C(C#N)O[C@@H]1O[C@H](CO[C@@H]2O[C@@H](C)[C@H](O)[C@@H](O)[C@H]2O)[C@@H](O)[C@H](O)[C@H]1O` (some centres not stated) as the molecule, how does the Potency read?
Answer: Its Potency is “inactive”.

Question: How did the activity change, negative = cytotoxicity turn out when `COC1CC(OC2CCC3(C)C(=CCC4C3C(OC(C)=O)C(OC(=O)/C=C/c3ccccc3)C3(C)C(C(C)O)CCC43O)C2)OC(C)C1OC1CC(OC)C(OC2OC(C)C(OC3OC(CO)C(O)C(O)C3O)C(OC)C2O)C(C)O1` (configuration not stated) was run?
Answer: The activity change, negative = cytotoxicity was -2.22% [at 6.55 µM] (inactive).

Question: Which Potency does the source give for `C=C1C(O)CC2C(C(=O)O)=COC(O[C@@H]3O[C@H](COC(=O)/C=C/c4ccc(O)cc4)[C@@H](O)[C@H](O)[C@H]3O)C12` (some centres not stated) here?
Answer: Its Potency is “inactive”.

Question: How did the Potency turn out when `CC(=O)O[C@H]1CC[C@H](C)[C@@]2(C)[C@H](OC(C)=O)c3c(C)coc3C(=O)[C@H]12` was run?
Answer: Its Potency is “inactive”.

Each molecule was assayed on PA-1 in the same assay as above. Details: Gynecologic cancer cell panel viability, ATPlite luminescence, 48 h; series mostly up to 57.5 µM.
How it was run: as §1

Question: `CCC(C)C(=O)O[C@H]1CCC=C2C=C[C@H](C)[C@H](CC[C@@H](O)C[C@@H](O)CC(=O)O)[C@H]21` (some centres not stated) was tested. Which Potency did it give?
Answer: The Potency was “inactive”.

Question: With `CC(=O)NC1C(OC(C)(C)C2CCC3(C)C=C(C4CCC5C4(C)CC(O)C4OC(C(C)(C)O)CCC45C)CCC3O2)OC(CO)C(O)C1O` (configuration not stated) as the molecule, how does the Potency read?
Answer: Its Potency is “inactive”.

Question: With `CC(=O)O[C@@H]1c2c3c(cc(O)c2C(=O)O[C@@H]1C)O[C@@]1(C)[C@@H](O)C[C@H]2C(C)(C)C(=O)C=C[C@]2(C)[C@@H]1C3` as the molecule, how does the Potency read?
Answer: The Potency was “inactive”.

Question: Which Potency does the source give for `COc1c(C)c(OCC(O)C(C)(C)O)cc2c1COC2=O` (configuration not stated) here?
Answer: Its Potency is “inactive”.

Question: Which Potency does the source give for `CC(=O)CC1CCC(C(C)C(=O)OCC(O)CO)O1` (configuration not stated) here?
Answer: The Potency was “inactive”.

Question: `O=C(O)COCCN1CCN([C@H](c2ccccc2)c2ccc(Cl)cc2)CC1` was tested. Which Potency did it give?
Answer: Its Potency is “inactive”.

Question: How did the Potency turn out when `Nc1nc2c(ncn2[C@@H]2O[C@@H]3COP(=O)(O)O[C@H]3[C@H]2O)c(=O)[nH]1` was run?
Answer: Its Potency is “inactive”.

Question: How did the Potency turn out when `CC1=C(C(=O)O)/C(=C/CO[C@@H]2O[C@H](COC(=O)/C=C/c3ccc(O)cc3)[C@@H](O)[C@H](O)[C@H]2O)C(O)C1` (some centres not stated) was run?
Answer: Its Potency is “inactive”.

Question: With `Cc1cc(C)c2c(N)c(C(=O)NCc3ccc(Cl)cc3)sc2n1` as the molecule, how does the Potency read?
Answer: Its Potency is “inactive”.

Question: `CC(=O)OC1C(O)C2C(C)C3=CC(=O)OC3(O)CC2C2(C)CCCC(C)(CO)C12` (configuration not stated) was tested. Which Potency did it give?
Answer: The Potency was “inactive”.

Question: `CC(C)C(NC(=O)c1ccc2ccccc2n1)C(=O)NC(CC(=O)O)C(=O)COc1c(F)cccc1F` (configuration not stated) was tested. Which Potency did it give?
Answer: Its Potency is “inactive”.

Question: `O=C(Nc1ccc(-c2ccncc2)cc1)N[C@H](CO)c1ccccc1` was tested. Which Potency did it give?
Answer: The Potency was “inactive”.

Question: How did the Potency turn out when `CC1=CC2/C=C(\C)CC[C@@H](O)[C@@H](O)[C@@H]3O[C@@H]3C(=O)[C@]23C(=O)N[C@@H](CC(C)C)[C@@H]3[C@@H]1C` (some centres not stated) was run?
Answer: Its Potency is “inactive”.

Question: With `O=C(NCC(O)CO)c1ccncc1Nc1ccc(I)cc1F` (configuration not stated) as the molecule, how does the Potency read?
Answer: The Potency was “inactive”.

Question: With `CC1(C)CC2=C3C=CC4C5(C)CCC(O)C(C)(C)C5CCC4(C)C3(C)CCC2(C)C(O)C1` (configuration not stated) as the molecule, how does the Potency read?
Answer: The Potency was “inactive”.

Question: `COC(=O)C1=CO[C@@H](O[C@@H]2O[C@H](CO)[C@@H](O)[C@H](O)[C@H]2O)[C@H]2[C@@H]1CC(OC)O[C@@H]2C` (some centres not stated) was tested. Which Potency did it give?
Answer: Its Potency is “inactive”.

Question: With `C[C@@H]1O[C@@H](O[C@@H]2[C@@H](O[C@@H]3O[C@@H](C)[C@H](O[C@@H]4OC[C@H](O)[C@H](O[C@@H]5OC[C@@H](O)[C@H](O)[C@H]5O)[C@H]4O)[C@@H](O[C@@H]4OC[C@](O)(CO)[C@H]4O)[C@H]3O)[C@H](OC(=O)[C@]34CCC(C)(C)C[C@H]3C3=CCC5[C@@]6(C)C[C@H](O)[C@H](O[C@@H]7O[C@H](CO[C@@H]8OC[C@H](O)[C@H](O)[C@H]8O)[C@@H](O)[C@H](O)[C@H]7O)C(C)(C)C6CC[C@@]5(C)[C@]3(C)C[C@H]4O)OC[C@H]2O)[C@H](O)[C@H](O)[C@H]1O` (some centres not stated) as the molecule, how does the activity change, negative = cytotoxicity read?
Answer: Its activity change, negative = cytotoxicity is 18.2% [at 6.55 µM] (inactive).

Question: `C=C1CCCC2(C)CC3(OC)OC(=O)C(C)=C3CC12` (configuration not stated) was tested. Which Potency did it give?
Answer: Its Potency is “inactive”.

Question: `CC(C)=CCC/C(C)=C/CCC1(C)Oc2c(c(O)cc3c2CN(C(CCC(=O)O)C(=O)O)C3=O)CC1O` (configuration not stated) was tested. Which Potency did it give?
Answer: The Potency was “inactive”.

Question: For `C=C(C(=O)O)C1CCC2(C)CCC(O)C(=C)C2C1` (configuration not stated), which Potency is on record?
Answer: Its Potency is “inactive”.

Question: How did the Potency turn out when `CC12CCC3c4ccc(OC5OC(C(=O)O)C(O)C(O)C5O)cc4CCC3C1CCC2O` (configuration not stated) was run?
Answer: Its Potency is “inactive”.

Question: For `CC(=O)N[C@@H](Cc1c[nH]c2ccccc12)C(=O)N[C@@H](CCC(=O)O)C(=O)N[C@@H](Cc1cnc[nH]1)C(=O)N[C@@H](CC(=O)O)C(=O)Nc1ccc2c(C(F)(F)F)cc(=O)oc2c1` (Ac-WEHD-{AFC}), which Potency is on record?
Answer: Its Potency is “inactive”.

Question: With `C[C@@H]1O[C@@H](O[C@H]2[C@@H](OC(=O)[C@]34CCC(C)(C)CC3C3=CCC5[C@@]6(C)C[C@H](O)[C@H](O[C@@H]7O[C@H](C(=O)O)[C@@H](O)[C@H](O)[C@H]7O)[C@@](C)(C(=O)O)C6CC[C@@]5(C)[C@]3(C)CC4)OC[C@H](O)[C@@H]2O)[C@H](O)[C@H](O)[C@H]1O[C@@H]1OC[C@@H](O)[C@H](O)[C@H]1O` (some centres not stated) as the molecule, how does the activity change, negative = cytotoxicity read?
Answer: Its activity change, negative = cytotoxicity is -35% [at 11.6 µM] (inactive).

Source: PubChem BioAssay (NCATS)
